From PubChem BioAssay (NCI)
This is part of a sample that, as a whole, favours compounds with a hit. Of some 83,000 tested, about 20% had one in any assay.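 Testing used 96-well plates and a 48-hour single-concentration exposure. Example: -40 means 40% of the starting cells died.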 Activity calls are given as the source filed them. How the source made its calls: active means growth percent below 10; inactive means the rest.

Experiments:
Experiment in all cases: NCI-60 one-dose screen, 48 h (100 = growth as untreated, 0 = no growth, -100 = all killed)
Conditions in all cases: 10 µM unless noted
[1] = test system: DU-145 prostate
[2] = test system: K-562 leukemia
[3] = test system: MALME-3M melanoma
[4] = test system: MDA-MB-231 breast
[5] = test system: RXF 393 renal
[6] = test system: SF-268 CNS
[7] = test system: SF-295 CNS
[8] = test system: SF-539 CNS
[9] = test system: UACC-257 melanoma
[10] = test system: M14 melanoma
[11] = test system: HCT-15 colon
[12] = test system: HT29 colon
[13] = test system: SNB-75 CNS
[14] = test system: SNB-19 CNS
[15] = test system: U251 CNS
[16] = test system: PC-3 prostate
[17] = test system: SK-MEL-5 melanoma
[18] = test system: UACC-62 melanoma
[19] = test system: LOX IMVI melanoma
[20] = test system: SK-MEL-28 melanoma

Measured: growth

COc1c(-c2cc(-c3ccc(C)o3)[nH]c(=O)n2)c(O)cc2occc12
inactive: [1] 78.2% | [2] 16.8% | [3] 69.2% | [4] 70.8% | [5] 56.3% | [6] 69.8% | [7] 77.6% | [8] 69.9% | [9] 78.7% | [10] 44.7% | [11] 32.6% | [12] 96% | [13] 50% | [14] 65.9% | [15] 63.5% | [16] 69.4% | [17] 76.8% | [18] 48.1% | [19] 58.2%

O=C(Nc1ccc(Oc2ccc(Nc3nc4ccccc4s3)cc2)cc1)Nc1ccc(Cl)c(C(F)(F)F)c1
inactive: [6] 18.5% | [13] 16.7% | [14] 22.5% | [20] 25.3%
active: [1] 9.51% | [2] 6.86% | [3] 2.78% | [4] -65.5% | [5] 8.85% | [7] 5.6% | [8] 9.29% | [9] -11.6% | [10] -4.56% | [11] 8.45% | [12] -10.9% | [15] 2.67% | [16] 3.08% | [17] -84.8% | [18] 1.63% | [19] -88.3%

COc1ccc(C2C3CCc4ccccc4C3=NN2C(=O)c2cc(OC)c(OC)c(OC)c2)cc1O (stereo unspecified)
inactive: [1] 111% | [2] 52.7% | [3] 77.2% | [4] 103% | [5] 56.8% | [6] 105% | [7] 91.2% | [8] 101% | [9] 110% | [10] 101% | [11] 109% | [12] 104% | [13] 89.4% | [14] 109% | [15] 108% | [16] 92.2% | [17] 104% | [18] 105% | [19] 94.6%

O=C1/C(=C\c2cccn2Cc2ccc(Cl)cc2)c2ccccc2N1c1c(Cl)cccc1Cl
inactive: [1] 105% | [2] 75.6% | [3] 79.5% | [4] 68.1% | [5] 78.3% | [6] 88.1% | [7] 87.7% | [8] 88.8% | [9] 93.1% | [10] 101% | [11] 61.4% | [12] 85.5% | [13] 82.2% | [14] 87.8% | [15] 75.6% | [16] 57.5% | [17] 66.1% | [18] 71.7% | [19] 91.9% | [20] 91%

O=C(/C=C/c1cn(-c2ccccc2)nc1-c1cccc(Nc2ccnc3cc(Cl)ccc23)c1)c1ccc2c(c1)OCO2
inactive: [1] 76.8% | [2] 66.8% | [3] 38% | [4] 72.7% | [5] 95.2% | [6] 89.7% | [7] 115% | [8] 95.7% | [9] 95% | [10] 111% | [11] 91.9% | [12] 114% | [13] 101% | [14] 104% | [15] 89.1% | [16] 96.6% | [17] 85.3% | [18] 104% | [19] 94.1% | [20] 82.7%

Cc1ccc(C2CC(c3cccs3)=NN2c2ccc(S(N)(=O)=O)cc2)s1 (stereo unspecified)
inactive: [1] 99.2% | [2] 77.9% | [3] 79.4% | [4] 91.6% | [5] 93.1% | [6] 96.5% | [7] 98.3% | [8] 104% | [9] 36.3% | [10] 81.9% | [11] 80.8% | [12] 86.5% | [13] 74.5% | [14] 84.8% | [15] 78.5% | [16] 56.4% | [17] 65.7% | [18] 44.1% | [19] 104% | [20] 64.9%

CN1CCN(Cc2ccc(NC(=O)c3cncc(C#Cc4cnc5cccnn45)c3)cc2C(F)(F)F)CC1
inactive: [7] 28.6% | [18] 10%
active: [1] 3.43% | [2] 2.91% | [3] -46.5% | [4] -14.4% | [5] -56.3% | [6] -27.9% | [8] -47.9% | [9] 3.46% | [10] -33.5% | [11] 5.63% | [12] 1.67% | [13] -68.8% | [14] 9.4% | [15] 5.83% | [16] 5.62% | [17] 1.22% | [19] -16.2%

COCCOCCOCc1n(Cc2ccc3ccccc3n2)c2ccccc2[n+]1Cc1ccc2ccccc2c1
active: [2] 2.47% | [3] -7.52% | [4] 8.58% | [5] -19.9% | [7] -12.3% | [9] -8.67% | [10] -0.723% | [12] -4.5% | [13] -5.72% | [16] 5.71% | [17] -94.1% | [18] -38.5% | [19] -76% | [20] 8.66%
inactive: [1] 24.6% | [6] 20% | [8] 15.8% | [11] 78.3% | [14] 11.6% | [15] 12.4%

COc1cc(/C=C/c2ccc3c(Br)cc(Br)c(O)c3n2)ccc1O
active: [2] -44.5% | [5] 1.71%
inactive: [1] 42.2% | [3] 53.7% | [4] 53% | [6] 22.8% | [7] 27.4% | [8] 21.5% | [9] 25.1% | [10] 27.1% | [11] 27.6% | [12] 36.7% | [13] 36.5% | [14] 23.4% | [15] 16.4% | [16] 12.9% | [17] 27.5% | [18] 10% | [19] 29.5% | [20] 23.3%

COc1cc(C2CC(c3cccc(Nc4ccnc5cc(Cl)ccc45)c3)=NN2c2ccccc2)cc(OC)c1OC (stereo unspecified)
active: [18] 9.18%
inactive: [1] 68.9% | [2] 14% | [3] 64.3% | [4] 77.7% | [5] 93.1% | [6] 63.2% | [7] 31.5% | [8] 80.7% | [9] 80.1% | [10] 34.7% | [11] 67.1% | [12] 59.7% | [13] 79.2% | [14] 90.9% | [15] 78.8% | [16] 55.2% | [17] 62.1% | [19] 46.1% | [20] 67.2%

COc1ccc([C@@H]2[C@@H](Oc3ccccc3)C(=O)N2c2cc(OC)c(OC)c(OC)c2)cc1F
active: [1] 9.48% | [2] 4.73% | [5] 3.39% | [7] 3.68% | [8] -21.1% | [10] 5.14% | [12] -6.94% | [15] 4.18% | [17] -15.1% | [18] 0.0629%
inactive: [3] 65.5% | [4] 12.4% | [6] 25.3% | [9] 57.3% | [11] 12.7% | [13] 61.4% | [14] 19.9% | [16] 20.7% | [19] 14% | [20] 48.9%

COc1cc(C(=O)/C=C/c2cn(-c3ccccc3)nc2-c2cccc(Nc3ccnc4cc(Cl)ccc34)c2)cc(OC)c1OC
inactive: [1] 76.9% | [2] 59.5% | [3] 73% | [4] 62.9% | [5] 86.7% | [6] 93.6% | [7] 117% | [8] 98% | [9] 111% | [10] 100% | [11] 87.4% | [12] 77.1% | [13] 107% | [14] 116% | [15] 88.1% | [16] 107% | [17] 71.4% | [18] 104% | [19] 71.5% | [20] 93.9%

O=C(/C=C/c1cccc([N+](=O)[O-])c1)c1ccc(Nc2nc(N3CCCCC3)nc(N3CCCCC3)n2)cc1
inactive: [1] 98.7% | [2] 97.7% | [3] 118% | [4] 103% | [5] 100% | [6] 97.5% | [7] 93.2% | [8] 99.6% | [9] 97.4% | [10] 98% | [11] 87.6% | [12] 88.6% | [13] 101% | [14] 100% | [15] 95.2% | [16] 89.3% | [17] 97.6% | [18] 91% | [19] 92.9%

Cc1nc2ccc(Nc3nc(N4CCOCC4)nc(N4CCN(C)CC4)n3)cc2n1Cc1ccccc1
inactive: [1] 98.4% | [2] 29.3% | [3] 65.7% | [4] 68.5% | [5] 61.1% | [6] 68.8% | [7] 90.1% | [8] 76.5% | [9] 82.5% | [10] 83.4% | [11] 87.4% | [12] 53% | [13] 62.4% | [14] 112% | [15] 73.5% | [16] 90% | [17] 71.4% | [18] 107% | [19] 74.7% | [20] 64.1%

COc1cc(C2CC(c3ccc(Cl)cc3)=NN2C=O)ccc1OS(=O)(=O)c1ccc(C)cc1 (stereo unspecified)
inactive: [1] 105% | [2] 82.1% | [3] 93.8% | [4] 92.5% | [5] 97.2% | [6] 100% | [7] 87.4% | [8] 89.6% | [9] 85.3% | [10] 84% | [11] 89.7% | [12] 99.3% | [13] 91.5% | [14] 86.7% | [15] 91% | [16] 94.4% | [17] 86.3% | [18] 78.6% | [19] 97.2% | [20] 103%

CC(=O)Nc1nonc1-c1nc2ccccc2n1Cc1ccc(C(C)(C)C)cc1
inactive: [1] 79.9% | [2] 30.2% | [3] 90.5% | [4] 92.8% | [5] 65.8% | [6] 67.2% | [7] 79.6% | [8] 89% | [9] 92% | [10] 92% | [11] 90.4% | [12] 74.1% | [13] 50.2% | [14] 80.1% | [15] 75.7% | [16] 28.6% | [17] 79.9% | [18] 81.6% | [19] 63% | [20] 101%
